Unmarked numbers belong to inactive results. The rule behind the calls is not given here.
Each molecule was assayed against Pantothenate synthetase (Mycobacterium tuberculosis (strain ATCC 25618 / H37Rv)) (UniProt P9WIL5) (assay: Recombinant Mtb pantothenate synthetase (PanC) inhibitors, coupled enzyme, confirmatory (AID 375;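 note: 0% = full reaction with vehicle and 100% = no enzyme background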)). Conditions: coupled enzyme assay; at 10 µM, stronger effect = higher value.
Chain of Pantothenate synthetase (Mycobacterium tuberculosis (strain ATCC 25618 / H37Rv)) (P9WIL5 whole entry, looked up): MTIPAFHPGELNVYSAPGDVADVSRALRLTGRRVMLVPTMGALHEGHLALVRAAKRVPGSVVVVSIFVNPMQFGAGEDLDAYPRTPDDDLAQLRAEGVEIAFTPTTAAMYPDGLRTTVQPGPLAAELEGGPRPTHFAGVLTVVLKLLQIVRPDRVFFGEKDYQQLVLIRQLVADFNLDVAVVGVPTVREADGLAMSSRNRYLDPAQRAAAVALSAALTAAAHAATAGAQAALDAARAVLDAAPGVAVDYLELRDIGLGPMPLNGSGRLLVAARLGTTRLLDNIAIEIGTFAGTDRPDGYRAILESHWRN

Compound | inhibition [%]
CCc1ccccc1NC(=O)CSC1=C(C#N)C(c2ccc(O)c(OC)c2)C2=C(CCCC2=O)N1 (stereo not given) | 6
Cc1cc(Cl)cc2c1NC(=O)[C@]21[C@@H]2C(=O)N(Cc3ccccc3)C(=O)[C@@H]2[C@@H]2CCCN21 | 6
CC1(C)Cc2c(C#N)c(SCCC#N)nc(N3CCOCC3)c2CS1 | 0
c1cc2c(cc1C1=Nn3c(nnc3C3CCCCC3)SC1)OCO2 | 0
COc1ccccc1N1CCN(C(=O)C2CC=CCC2C(=O)O)CC1 (stereo not given) | 14
CCOC(=O)C1CCN(c2cc(C)nc3cc(-c4cccc(F)c4)nn23)CC1 | 3
C=CCn1c(SCc2cccc(C#N)c2)nnc1-c1ccccc1O | 0
CC1CCN(C(=O)CSc2nc3ccccc3[nH]2)CC1 | 0
CC(OC(=O)C1CC=CCC1C(N)=O)C(Cl)=C(Cl)Cl (stereo not given) | 0
CCOC(=O)c1cnn(-c2sc(C(=O)OCC)c(C)c2C(=O)OCC)c1N | 0
CCN(CC)C1CCCCC1NS(=O)(=O)c1ccc(Cl)cc1 (stereo not given) | 0
CCCS(=O)(=O)N1CCC(C(=O)NCCN2CCCC2)CC1 | 0
Cn1c(=O)n(CCC(=O)O)c2ccccc21 | 7
C=CCn1c(N)c(C(=O)NCCC2=CCCCC2)sc1=S | 0
O=C(CSc1nc2ccccc2o1)N1CCN(C(=O)c2ccco2)CC1 | 0
CCN(C(=O)c1cc(Cl)ccc1OC)C1CCCCC1 | 0
CC(=O)Nc1ccc(Oc2cc(C#N)c(C#N)cc2N2CCCCCC2)cc1 | 0
CCCC(=O)Nc1nnc(CC(=O)N2CCCC2)s1 | 0
CCCc1cc(Nc2cccc(OC)c2)n2ncnc2n1 | 0
CC(O)c1cc2c(cc1NC(=O)c1cnn3c1NC(c1ccco1)CC3C(F)(F)F)OCO2 (stereo not given) | 0

Compound | inhibition [%]
CC(C)n1c(CN2CCN(C)CC2)nc2c1c(=O)n(C)c(=O)n2C | 0
Cc1cc(C)n(S(=O)(=O)c2cc(C(=O)O)c(Cl)cc2Cl)n1 | 0
CCOc1ccc(N2C(=O)CC(N3CC(C)OC(C)C3)C2=O)cc1 (stereo not given) | 0
CCOC(=O)N1CCC(NC(=O)c2cnn3ccccc23)CC1 | 0
COC(=O)c1cc(-c2c(C)oc3cc(O)ccc3c2=O)c(C)o1 | 3
N#Cc1cnc2sc3ccccc3n2c1=N | 3
Cc1ccc(-n2c(=O)c(C#N)cc3c(=O)n4ccccc4nc32)cc1 | 0
COc1ccc2nc3oc(C(=O)NC4CCN(Cc5ccccc5)CC4)cc3cc2c1 | 1
Cc1ccc2nsnc2c1S(=O)(=O)N1CCN(Cc2ccc3c(c2)OCO3)CC1 | 5
CC(O)CN(Cc1cccc(Cl)c1)CC(C)O (stereo not given) | 5
CCCn1c(SCC(=O)Nc2cc(C)on2)nc2c1c(=O)n(C)c(=O)n2C | 0
CC(C)COC(=O)NCC12C=CC(O1)C1C(=O)N(c3ccc(Cl)cc3)C(=O)C12 (stereo not given) | 0
O=C1OCCC1Sc1ncnc2sc3c(c12)CCC3 (stereo not given) | 0
CCOC(=O)c1nnn(-c2nonc2NC(C)=O)c1C | 8
O=C(O)COc1cccc(NC(=O)C2CCCO2)c1 (stereo not given) | 0
O=C1C2ON(c3ccc(Cl)cc3)C(c3ccco3)C2C(=O)N1c1ccccc1 (stereo not given) | 0
O=C(c1ccco1)N1CCN(c2cccc(Cl)c2)CC1 | 0
COCCNC(=O)c1cc2c(-c3ccccc3F)nn(C)c2s1 | 8
O=C(Nc1cc(C(F)(F)F)ccc1Cl)c1cc(C2CC2)on1 | 2
COc1cc(NC(=O)C(C)Oc2ccccc2)c(C(=O)O)cc1OC (stereo not given) | 0
